Shown are actives, neighbours in structure and some others; about 2.7% of the full set was active somewhere.
Mcl-1 Bim block – inhibitors of Bim-Mcl-1 interaction, human; inhibition, % at 10 µM; Bead-based flow cytometry, Bim peptide-Mcl-1 binding; 190,000 tested, 0.1% active; in the data active = inhibition above about 40%
Target sequence (Q07820 whole entry, looked up): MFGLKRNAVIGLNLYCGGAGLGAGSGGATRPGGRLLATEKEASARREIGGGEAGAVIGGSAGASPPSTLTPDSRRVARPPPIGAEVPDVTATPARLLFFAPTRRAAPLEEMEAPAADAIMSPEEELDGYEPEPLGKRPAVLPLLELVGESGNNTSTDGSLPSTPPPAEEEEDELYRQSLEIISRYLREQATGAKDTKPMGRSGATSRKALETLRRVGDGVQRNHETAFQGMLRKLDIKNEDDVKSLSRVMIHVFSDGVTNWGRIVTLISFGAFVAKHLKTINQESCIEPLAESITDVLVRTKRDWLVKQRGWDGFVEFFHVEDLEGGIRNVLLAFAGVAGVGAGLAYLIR
Mcl1 Bid PPI – disrupts binding of human Mcl-1 to Bid peptide; Q07820; TR-FRET Mcl-1/Bid-Dy647 peptide binding, 1536-well; inhibition, % at 21.7 µM; 220,000 tested, 0.97% active; AID 1021;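 active = compounds that cut the binding signal by more than half at the single screening dose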;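 note: His-tagged Mcl-1 with europium anti-His antibody binding Bid BH3 peptide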
Mcl1-Noxa inh – Mcl-1/Noxa interaction inhibition; Q07820; TR-FRET Mcl-1/Noxa peptide binding, 2 h; inhibition, % at 21.7 µM; 220,000 tested, 1.5% active; AID 1022;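 active = compounds that cut the protein-peptide binding signal by more than 50% relative to plate controls in a single-dose test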;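 note: His-tagged Mcl-1 with rhodamine Noxa BH3 peptide and terbium anti-His antibody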
14-3-3 Bad PPI – disrupts binding of bovine 14-3-3 zeta to phospho-Bad peptide; P63103; TR-FRET 14-3-3zeta/Dy647-pBad peptide displacement, 1 h; inhibition, % at 21.7 µM; 220,000 tested, 0.71% active; AID 781;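 active = inhibition above about 70%, limit read from the data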
Target sequence (P63103 whole entry, looked up): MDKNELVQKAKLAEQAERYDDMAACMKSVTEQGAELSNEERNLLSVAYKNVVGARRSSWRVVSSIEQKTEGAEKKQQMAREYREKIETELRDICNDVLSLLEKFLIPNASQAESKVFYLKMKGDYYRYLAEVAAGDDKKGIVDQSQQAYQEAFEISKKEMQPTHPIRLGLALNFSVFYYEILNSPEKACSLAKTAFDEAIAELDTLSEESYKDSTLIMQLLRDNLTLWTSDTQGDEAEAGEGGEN
eIF4E 4G PPI – blocks eIF4E binding to eIF4G; TR-FRET eIF4E-eIF4GI(517-606) binding, 2 h; inhibition, % at 21.7 µM; 220,000 tested, 0.37% active;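 active = inhibition above about 30%, limit read from the data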
Pf gametocyte – inhibitors of late stage P. falciparum gametocyte viability | P. falciparum stage V gametocytes, ATP luminescence, 24 h | inhibition, % at 10.9 µM | 150,000 tested, 0.065% active | AID 743093;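 active = inhibition above the mean plus 3 SD of compounds within the control limits, set per campaign, cut at about 38% in these data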
A number is an active result; i = inactive; nt = not tested or not shown; [ ] = remark or other dose.

SMILES	Mcl-1 Bim block	Mcl1 Bid PPI	Mcl1-Noxa inh	14-3-3 Bad PPI	eIF4E 4G PPI	Pf gametocyte
CC[n+]1ccc(/C=C2\Sc3ccccc3N2CCCS(=O)(=O)[O-])c2ccccc21	i	i	i	i	i	i
Cc1ccc(NC(=O)c2cncc(Br)c2)cc1S(=O)(=O)N(C)C	i	i	i	i	i	i
O=C(CCCl)N1CCN(c2nc(-c3ccccc3)cs2)CC1	nt	nt	nt	nt	nt	i
CCOc1cc(C(=O)Nc2ccc(N3CCOCC3)cc2)cc(Br)c1OC	i	i	61	i	i	i
CN1CCc2cccc3c2[C@@H]1Cc1ccc(O)c(O)c1-3	i	i	92	i	i	nt
O=C(CSc1nnc(CNc2ccccc2)o1)N1CCc2ccccc21	i	i	i	i	36	i
O=C(Nc1ccccc1Cl)c1cnccn1	i	i	83	i	i	i
COc1ccccc1NS(=O)(=O)c1cccc(C(=O)N/N=C/c2ccc3c(c2)OCCO3)c1	i	i	i	i	i	i
Cc1ccc(SCC(=O)NCCc2ccc(F)cc2)cc1	nt	nt	nt	nt	nt	i
CC(=O)c1ccc(NC(=O)Nc2ccccc2)cc1	i	i	i	i	i	nt
CNCCCOc1ccc(C)cc1Br	i	61	i	i	i	i
CCCC1COC(Cn2cncn2)(c2ccc(C)cc2)O1 (configuration not stated)	i	i	i	88.0	i	nt
CN(C)C=Nc1nonc1-c1ccccc1	nt	i	i	i	i	i
CCNS(=O)(=O)c1ccc(NC(=S)NCC2CCCO2)cc1 (configuration not stated)	i	i	i	i	i	i
COc1cccc(C(c2sc3nc(C)nn3c2O)N2CCc3ccccc3C2)c1 (configuration not stated)	i	i	52	i	i	nt
COc1cc(/C=C(\C#N)c2[nH]nc(N)c2C#N)cc(OC)c1O	i	i	56.4	i	i	nt
CN(C)c1ccc(/C=N/NC(=O)c2ccccn2)cc1	nt	i	i	i	i	i
COc1ccccc1NC(=O)CC(c1ccc(OC(C)C)cc1)c1ccccc1OC (configuration not stated)	i	i	i	i	i	nt
CCOc1ccc(CCNC(=O)CCC(=O)Nc2ccc3nc(N4CCN(C)CC4)cc(C)c3c2)cc1OCC	i	i	i	91	i	i
COc1ccccc1N1CCN(C(=O)CN(C)S(=O)(=O)c2cc(C)ccc2OC)CC1	i	i	i	i	i	i
OCC1(Cc2ccccc2)CCN(Cc2cnc(-c3ccc(Cl)cc3)nc2)CC1	i	i	i	i	i	42
COc1ccc(NC(=O)c2ccc(NC(=O)CN(C)CC(=O)Nc3c(C)cccc3C)cc2)cc1	nt	i	i	i	i	i
CCOC(=O)C1CCCN(CC(=O)Nc2cc(C)cc(C)c2)C1 (configuration not stated)	i	i	i	i	i	nt
Cc1ccc(N=c2oc3cc(O)ccc3cc2C(N)=O)cc1	i	i	i	i	i	i
Cc1ccc(C(C)C)c(OCC(O)CN2CCN(CCO)CC2)c1 (configuration not stated)	i	53.0	i	i	i	nt
SMILES	Mcl-1 Bim block	Mcl1 Bid PPI	Mcl1-Noxa inh	14-3-3 Bad PPI	eIF4E 4G PPI	Pf gametocyte
Cc1ccc(C(=O)Oc2ccc(-c3nccc(-c4ccccn4)n3)cc2)cc1	i	55	i	i	i	i
CCNc1nc(NC(C)C)nc(Oc2ccc(=O)n(C)n2)n1	i	i	i	i	65	i
COc1ccc(Nc2nc(-c3ccc(OC)cc3)cs2)cc1	i	i	i	i	i	i
CCOc1ccc(NC(=S)NNc2ccnc3cc(Cl)ccc23)cc1	i	i	i	i	i	i
CCOC(=O)C1CCN(c2c(NCCCN3CCN(Cc4ccccc4)CC3)c(=O)c2=O)CC1	i	52	i	i	i	i
CC1CC(=O)Nc2ccccc2N1S(=O)(=O)c1ccc(F)cc1F (configuration not stated)	nt	i	i	i	i	i
CCCS(=O)(=O)c1c(S(=O)(=O)CCC)c2ccc(C(N)=O)cn2c1C(=O)c1ccc(OC)cc1	i	i	i	i	i	i
CCOc1ccc(CN2CCN(C(=O)c3cccc(F)c3)CC2)cc1	i	66	i	72	i	i
COCCCN1C(=O)C(=O)/C(=C(/O)c2ccc(OC)cc2)C1c1cccc(OC)c1 (configuration not stated)	i	i	63.8	i	i	nt
O=C(NCc1ccco1)c1ccc(N2CCCC2=O)cc1	i	i	i	i	i	nt
CCOC(=O)C1CCCN(CC(=O)NC2CC2)C1 (configuration not stated)	i	i	i	77	i	nt
CC(C)n1c(O)c(N=Nc2ccc(Cl)nn2)c2ccccc21	nt	i	i	i	i	nt
CC(=O)NC(c1cccs1)c1cc([N+](=O)[O-])c2cccnc2c1O (configuration not stated)	i	i	55	i	i	i
Cc1ccc2c(c1)/C(=C/c1ccco1)C(=O)N2	i	i	i	i	i	i
CCOc1ccc(N2C(=O)CCC2=O)cc1	i	i	i	i	i	nt
CCn1cc(CNC(=O)CCSc2nc(-c3ccco3)cc(C(F)(F)F)n2)cn1	i	i	i	i	i	nt
COc1cc(CC(=O)NCCc2ccc(S(N)(=O)=O)cc2)cc(OC)c1OC	i	i	i	i	81.3	nt
N#Cc1ccsc1NC(=O)CSc1nnnn1-c1ccc(O)cc1	i	i	66	i	i	i
Cc1nn(-c2ccc(Cl)c(Cl)c2)c(C)c1C(=O)O	54	i	i	i	i	i
COc1ccccc1-n1c(SCC(=O)Nc2cccc(C)c2)nc2c(c1=O)SCC2	i	i	i	i	i	nt
O=C(NNC(=O)C1CCN(c2ncccn2)CC1)c1ccncc1	i	i	i	i	i	i
O=C(CN1CCN(C(=O)c2cccc(F)c2)CC1)NC1CCCCC1	i	i	i	75	i	i
Cc1nn(CC(=O)Nc2ccc3c(c2)nc2n3CCOC2)c(=O)c2ccccc12	i	i	i	i	i	nt
C=C1C(C(=O)Nc2ccc(F)cc2)C1C(=O)Nc1ccc(F)cc1 (configuration not stated)	i	i	i	i	i	i
O=C(NC(=S)Nc1ccc2c(c1)OCCO2)c1ccccc1F	i	67.8	i	i	i	nt
CCOC(=O)CSc1nnc(SCCN2C(=O)c3ccccc3C2=O)s1	i	i	i	i	i	i
CCOC(=O)c1ccc2c(c1)C1C=CCC1C(C(=O)O)N2 (configuration not stated)	i	62	104	i	47	nt
O=C(CCN1CCc2ccccc2C1)Nc1ccccc1	i	i	i	i	i	nt
